This is part of a sample that, as a whole, favours compounds with a hit. Of some 83,000 tested, about 20% had one in any assay.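 Values shown are percent growth following 48 h exposure of cells in 96-well plates to a single concentration of compound; below 10 was considered active.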 Unmarked numbers belong to inactive results. Activity calls are given as the source filed them.

Holding throughout (test): NCI-60 one-dose screen, 48 h (100 = growth as untreated, 0 = no growth, -100 = all killed)
What all share (details): 10 µM unless noted

In assay [1] the test system is RPMI-8226 leukemia.
Assay [2] concerns OVCAR-8 ovarian.
The test system of assay [3] is OVCAR-5 ovarian.
In assay [4] the test system is OVCAR-4 ovarian.
The test system of assay [5] is SK-OV-3 ovarian.
Assay [6] concerns IGROV1 ovarian.
Assay [7] has as its system OVCAR-3 ovarian.
The subject of assay [8] is HS 578T breast.
Assay [9] relates to NCI/ADR-RES ovarian.
Assay [10] has as its system T-47D breast.

As for `C=C(C)[C@@H]1CC[C@]2(C(=O)n3ccnc3)CC[C@]3(C)[C@H](CC[C@@H]4[C@@]5(C)CCCNC(C)(C)[C@@H]5CC[C@]43C)[C@@H]12`, the growth in assay [1] was -51.3% (active); in assay [2], 62.8%; in assay [3], 74.9%; in [4] it was 38.3%; in [5], 61.9%; in assay [6], 20.4%. Further, the growth in assay [7] is 30.9%; in assay [8] it was 47.4%; in assay [9], 32.9%; in assay [10] it was 11.4%.
`COc1cc2c(Nc3ccc(NC(=O)Nc4ccc(Cl)c(C(F)(F)F)c4)c(Cl)c3)ncnc2cc1OCCCN1CCN(C)CC1`: the growth in assay [1] is -39% (active); in assay [2] it was 13%; in assay [3] it was 31%; in assay [4], -9.14% (active); in [5], 20.4%; in assay [6], -2.58% (active). In addition, the growth is 11% in [7], -8.65% (active) in assay [8], 93.3% in [9] and 22.2% in assay [10].
Turning to `C=CCn1c(CN2CCN(c3cc4c(cc3F)c(=O)c(C(=O)O)cn4C3CC3)CC2)n[nH]c1=S`, the growth is 109% in [1]; 100% in assay [2]; 94% in [3]; 105% in assay [4]; 108% in assay [5]; 96.2% in assay [6]. In addition, the growth in assay [7] is 102%; in [8], 95%; in [9], 99.2%; in assay [10], 103%.
Regarding `CN1CCN(/C=C2\CC(C(=O)NCc3ccc(Cl)cc3Cl)NC2=O)CC1` (stereo not given), the growth in [1] was 93.9%; in assay [2], 99.1%; in assay [3] it was 110%; in [4], 110%; in assay [5] it was 107%; in assay [6] it was 109%. For the same molecule, the growth in assay [7] was 108%; in assay [8], 103%; in [9], 107%; in assay [10], 113%.
As for `Cc1cc(Nc2nc(SCc3ccc(C(=O)Nc4ccc(F)cc4N)cc3)nn3cccc23)n[nH]1`, the growth was 13.1% in assay [1]; 15.4% in assay [2]; 52.3% in assay [3]; 40.8% in [4]; 17.9% in assay [5]; 33.6% in assay [6]. Also, the growth in [7] is 11.4%; in assay [8], 37.4%; in assay [9] it was 30.2%; in assay [10] it was 62.1%.
On to `COc1cc(C(=O)Nc2cc(OC)c3ccn(C)c3c2)cc2c1C[C@]1(C)CC[C@@H](O)C(C)(C)[C@H]1O2`, for which the growth is -31.1% (active) in assay [1]; 24.1% in [2]; 55.2% in [3]; 54.8% in [4]; 15.2% in [5]; 25.2% in [6]. Moreover, the growth in assay [7] was -14.6% (active); in [8] it was -12.5% (active); in assay [9], 13.9%; in [10], 19.5%.
In the case of `COc1cccc(NC(=O)Nc2ccc(Oc3ncnc4[nH]c(C)c(C)c34)cc2)c1`, the growth in assay [1] is 72.4%; in [2], 77%; in assay [3], 129%; in assay [4], 99.2%; in [5], 107%; in assay [6], 52%. For the same molecule, the growth in assay [7] is 103%; in [8] it was 84.8%; in [9], 83.5%; in assay [10] it was 95.2%.
For `C#C[C@@]1(O)[C@@H](CO)O[C@@H](n2ccc3c(N)ncnc32)[C@@H]1O`, the growth was 4.21% (active) in assay [1]; -21.7% (active) in assay [2]; 25.6% in assay [3]; 0.622% (active) in assay [4]; -7.62% (active) in [5]; 4.28% (active) in assay [6]. In addition, the growth was 18.2% in assay [7], 51.6% in assay [8], -9.78% (active) in assay [9] and -34% (active) in [10].
For `CC(=O)c1cc2c(N)c(C(=O)Nc3ccccn3)sc2nc1C`, the growth is 99.2% in [1]; 103% in assay [2]; 89.4% in assay [3]; 99.4% in assay [4]; 48.3% in assay [5]; 92.8% in [6]. Moreover, the growth was 92.2% in assay [7], 74.2% in assay [8], 94.7% in assay [9] and 94.5% in [10].
Regarding `CCCCCCCCCCCCCC1=NCC[N+]1(CCO)Cc1ccccc1` (stereo not given), the growth was -47.2% (active) in [1]; -83% (active) in assay [2]; -15% (active) in assay [3]; -28.5% (active) in [4]; 48.8% in assay [5]; -72.6% (active) in assay [6]. The growth was -86.9% (active) in assay [7], -36.5% (active) in [8], -60.1% (active) in assay [9] and -72.8% (active) in assay [10].
Regarding `COc1ccc(/C=C/C(=O)Nc2ncnc3nc[nH]c23)cc1`, the growth in assay [1] was 99%; in [2] it was 103%; in [3], 118%; in assay [4], 98.8%; in [5], 113%; in assay [6], 105%. The growth is 104% in assay [7], 101% in assay [8], 96.6% in assay [9] and 91.2% in assay [10].
As to `Nc1ccccc1NS(=O)(=O)c1ccc(Cl)cc1`, the growth in assay [1] is 95%; in assay [2], 108%; in assay [3] it was 95.3%; in assay [4] it was 100%; in assay [5], 105%; in assay [6], 98.3%. For the same molecule, the growth in assay [7] is 105%; in assay [8] it was 98.6%; in assay [9] it was 97.3%; in assay [10], 106%.
`Cc1nc2sc(C(=O)Nc3cccc4ccccc34)c(N)c2cc1C(C)O` (stereo not given): the growth in assay [1] is 18%; in assay [2], 16.2%; in assay [3] it was 40.7%; in [4] it was 55.5%; in assay [5], 32.1%; in assay [6], 31.7%. Besides, the growth in assay [7] was 3.11% (active); in [8], 32.3%; in assay [9], -1.67% (active); in [10], 49.4%.
